In PubChem BioAssay (Tox21):
Several values for one entry are separate records, joined by “and”; a condition that tells them apart may be missing. Equal values may be shown once. Records with an inconclusive call do not appear. Entries that show only a call come without a potency. Where a structure was tested more than once in an assay, its records may differ in their call. Activity calls are given as the source filed them. Unless noted, calls follow the shape of the dose curve; as a rule, active = well fitted curve in the direction sought with a large enough effect in the repeat runs; inconclusive = weak or mixed curves; inactive = no such curve, though single readings can be large; an effect the other way counts as inactive or inconclusive.

Assays:
[1] = qHTS assay to identify small molecule agonists of H2AX (AID 1224845; active = well fitted activation curve with a large enough effect in the signal ratio in the repeat runs, not every such curve was filed as active; the % refers to the signal ratio; also: potency is read from the fitted curve at half-maximal effect)
How it was run: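 Wild-type CHO-K1 cells plated overnight, then exposed 3 hr at 37C to compounds at 15 concentrations (0.76% DMSO). Lysed, then HTRF anti-pH2AX(S139)-cryptate/anti-H2AX-d2 detection after 24 hr at room temperature; emissions 665 and 620 nm.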

[2] = qHTS assay to identify small molecule agonists of H2AX - cell viability counter screen (AID 1224847; calls by dose curve; also: nearly all actives have a fitted effect of over 30% in size; also: potency is read from the fitted curve at half-maximal effect)
How it was run: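 Cytotoxicity counter screen in wild-type CHO-K1 cells: a 3 hr compound treatment at 37C across 15 concentrations, followed by CellTiter-Glo luminescence to gauge viable cells.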

[3] = qHTS assay to identify small molecule antagonists of the estrogen related receptor (ERR) signaling pathway from Tox21 library (AID 1224848); also: nearly all actives have a fitted effect of over 50% in size; also: potency is read from the fitted curve at half-maximal effect
How it was run: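 Screening used an ERR reporter line supplied by NTP, exposed for 18 h at 37 C to library compounds delivered in DMSO. Signal was luciferase luminescence developed with ONE-Glo at room temperature for 30 min.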

[4] = qHTS assay to identify small molecule agonists of the estrogen related receptor (ERR) signaling pathway from Tox21 library (AID 1224849; calls by dose curve; also: nearly all actives have a fitted effect of over 15% in size); details: ERR reporter cell line, ONE-Glo luciferase, 18 h
How it was run: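 ERR reporter cell line (NTP) seeded, rested 6 h at 37 C/5% CO2, then pinned with Tox21 compounds in DMSO. After 18 h at 37 C, ONE-Glo luciferase luminescence was read following 30 min at room temperature.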

[5] = qHTS RealTime-Glo MT Cell Viability Assay in HepG2 cells - 24 hour (AID 1224867); also: nearly all actives have a fitted effect of over 50% in size; also: potency is read from the fitted curve at half-maximal effect
How it was run: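 qHTS, HepG2, 600 cells/well, RealTime-Glo (NanoLuc + prosubstrate) added with cells; 5 h preincubation; DMSO compound addition; 37 C; luminescence at 0/8/16/24/32/40 h.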

[6] = qHTS RealTime-Glo MT Cell Viability Assay in HEK293 cells - 32 hour (AID 1224868); also: nearly all actives have a fitted effect of over 50% in size; also: potency is read from the fitted curve at half-maximal effect
How it was run: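 Assay medium contained NanoLuc luciferase plus cell-permeant prosubstrate, added with HEK293 cells at 600 cells/well. After 5 h at 37 C/5% CO2 compounds were added; plates stayed at 37 C for 40 h with serial luminescence reads.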

[7] = A CellTox Green Cytotoxicity Assay to monitor cytotoxicity in HEK293 cells - 0 hour (AID 1224869); also: nearly all actives have a fitted effect of over 50% in size
How it was run: (§1)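 HEK293 cells premixed with CellTox Green dye were seeded at 600 cells/well and left 5 h at 37 C/5% CO2 before pin transfer of 23 nL compound in DMSO. Fluorescence from dye bound to dead-cell DNA was read during 40 h treatment.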

[8] = qHTS RealTime-Glo MT Cell Viability Assay in HepG2 cells - 40 hour (AID 1224870); also: nearly all actives have a fitted effect of over 50% in size; also: potency is read from the fitted curve at half-maximal effect
How it was run: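 HepG2 cells mixed with RealTime-Glo MT reagents (NanoLuc plus cell-permeant prosubstrate) were seeded at 600 cells/well, incubated 5 h at 37 C/5% CO2, then pinned with compounds in DMSO; nonlytic luminescence tracked viability during 40 h treatment.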

[9] = A CellTox Green Cytotoxicity Assay to monitor cytotoxicity in HEK293 cells - 40 hour (AID 1224871); also: nearly all actives have a fitted effect of over 45% in size; also: potency is read from the fitted curve at half-maximal effect
How it was run: as §1

[10] = qHTS assay to identify small molecule agonists of the hypoxia (HIF-1) signaling pathway (AID 1224846; active = well fitted activation curve with a large enough effect in the signal ratio in the repeat runs, not every such curve was filed as active; the % refers to the signal ratio)
How it was run: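 HRE-bla ME-180 cells (beta-lactamase reporter under hypoxia response element) were plated at 2,000 cells/well in medium with 0.5% dialyzed FBS, rested 5 hrs, then given compounds in DMSO for 17 hrs at 37C, 5% CO2. Reporter induction was read with CCF4-AM FRET substrate.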

| SMILES | Potency [1] | Potency [2] | Potency [3] | activity change, positive = activation ([4]; at 42.5 µM (top of the series)) | Potency [5] | Potency [6] | Potency [7] | Potency [8] | Potency [9] | Potency [10] | activity change, positive = activation ([4]; at 92.4 µM (top of the series)) |
| --- | --- | --- | --- | --- | --- | --- | --- | --- | --- | --- | --- |
| CC(C(O)c1ccc(O)cc1)N1CCC(Cc2ccccc2)CC1 (stereo not drawn) | inactive | inactive | inactive | -0.85% (inactive) | inactive | inactive | inactive | inactive | inactive | – | – |
| Cc1cc(C(C)(C)C)c(O)c(C(C)(C)C)c1 | inactive | – | – | – | inactive | inactive | inactive | inactive | 49.1 µM (active) | inactive | – |
| NC(N)=Nc1nc(CSCC/C(N)=N/S(N)(=O)=O)cs1 | inactive | inactive | inactive | 8.96% (inactive) | inactive | inactive | inactive | inactive | inactive | – | 4.57% (inactive) |
| O=C1NCC2(CCN(CCc3ccccc3)CC2)O1 | inactive | inactive | – | – | inactive | inactive | inactive | inactive | inactive | – | – |
| Clc1ccc2c(c1)C(N1CCNCC1)=Nc1ccccc1O2 | inactive | inactive | – | – | 54.9 µM (active) | 43.6 µM (active) and 26.8 µM (active) | inactive | 54.9 µM (active) | 26.8 µM (active) | – | – |
| CC(=O)N[C@@H](CS)C(=O)O | inactive | inactive | – | – | inactive | inactive | inactive | inactive | inactive | – | – |
| Cc1ccc(-c2cc(C(F)(F)F)nn2-c2ccc(S(N)(=O)=O)cc2)cc1 | inactive | 100 µM (active) and 113 µM (active) | 27.2 µM (active) and 61.1 µM (active) | -20.4% (inactive) | 48.8 µM (active) and 49 µM (active) | 38.7 µM (active) and 30.9 µM (active) | inactive | 49 µM (active) and inactive | 54.7 µM (active) and 54.9 µM (active) and inactive | – | -66.1% (inactive) and -48.6% (inactive) |
| NNCCc1ccccc1 | inactive | inactive | – | – | inactive | inactive | inactive | inactive | inactive | – | – |
| Oc1c(Cl)cc(Cl)c(Cl)c1Cc1c(O)c(Cl)cc(Cl)c1Cl | inactive | 25.2 µM (active) and 40.1 µM (active) | 3.05 µM (active) and 2.73 µM (active) and 3.35 µM (active) | -49.7% (inactive) | inactive | 3.08 µM (active) and 5.49 µM (active) | inactive | inactive and 38.9 µM (active) | 48.9 µM (active) and 49 µM (active) and inactive | – | -37.2% (inactive) and -60.8% (inactive) |
| CC(C)(c1ccccc1)c1ccc(Nc2ccc(C(C)(C)c3ccccc3)cc2)cc1 | inactive | inactive | 15.3 µM (active) and inactive | – | inactive | inactive | inactive | inactive | inactive | – | -43.2% (inactive) and -18.6% (inactive) |
| BrC1CCC(Br)C(Br)CCC(Br)C(Br)CCC1Br (stereo not drawn) | 89.4 µM (active) | 79.7 µM (active) and 95.6 µM (active) | 27.2 µM (active) and 58 µM (active) | – | – | – | inactive | inactive | inactive | – | -60.1% (inactive) and -54.5% (inactive) |
| NCCO | inactive | inactive | – | – | inactive | – | inactive | inactive | inactive | inactive | – |
| CCCCCCCCCCCCc1ccccc1O | 55.9 µM (active) and 40.1 µM (active) | 55.9 µM (active) and 40.1 µM (active) | – | – | inactive and 38.9 µM (active) | 48.3 µM (active) and 49 µM (active) | inactive | inactive and 49 µM (active) | 43.1 µM (active) and 34.7 µM (active) | – | – |
| Cc1cccc2n[nH]nc12 | inactive | inactive | inactive | – | inactive | inactive | inactive | inactive | inactive | – | 7.89% (inactive) and -7.83% (inactive) |
